Results published in PubChem BioAssay AID1159580 (chemical genetic matrix, 2015).
Where “and” joins values, the source holds several entries; their conditions need not be identical. Identical values can stand only once. Among all 5,500 compounds or so, about 2,000 (36%) were called active. Inconclusive results (about 18%) are left out. No stated cut-off is given here; in the data, active means normalized growth mostly below about 0.91 (no sharp cut-off); inconclusive means no clear call, values can overlap the other calls; inactive means mostly above about 0.92. The list shows a part of the results.

Experiment: chemical genetic growth profiling, strain panel (AID 1159580);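 further: tested at 20 µM; growth read once vehicle control cultures reached saturation at 30 °C; 1 = growth at the plate median or of vehicle wells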
Settings: S. cerevisiae deletion strains, growth OD

Measured: normalized growth

OCCN1C[C@@H](O)[C@@H](O)C(O)C1CO (stereo partly specified)
inactive: locus YAL013W, strain DEP1, stronger effect = lower value 1.02 | locus YAL021C, strain ccr4, stronger effect = lower value 0.993 | locus YAL026C, strain drs2, stronger effect = lower value 1.02 | locus YAL030W, strain snc1, stronger effect = lower value 0.999 | locus YBL061C, strain skt5, stronger effect = lower value 1.01 | locus YBR009C, strain hhf1, stronger effect = lower value 1 | locus YBR021W, strain FUR4, stronger effect = lower value 1.01 | locus YBR023C, strain chs3, stronger effect = lower value 1 | locus YBR171W, strain sec66, stronger effect = lower value 1.01 | locus YBR229C, strain ROT2, stronger effect = lower value 1.02 | locus YBR231C, strain swc5, stronger effect = lower value 1.01 | locus YBR279W, strain paf1, stronger effect = lower value 1.01 | locus YCL011C, strain gbp2, stronger effect = lower value 0.996 | locus YCL016C, strain dcc1, stronger effect = lower value 0.993 | locus YCL029C, strain bik1, stronger effect = lower value 1 | locus YCL069W, strain vba3, stronger effect = lower value 0.991 | locus YCR088W, strain abp1, stronger effect = lower value 0.997 | locus YDL005C, strain med2, stronger effect = lower value 1.01 | locus YDL035C, strain GPR1, stronger effect = lower value 1.01 | locus YDL040C, strain nat1, stronger effect = lower value 1 | locus YDL074C, strain BRE1, stronger effect = lower value 1.03 | locus YDL101C, strain DUN1, stronger effect = lower value 1.01 | locus YDL134C, strain PPH21, stronger effect = lower value 1.02 | locus YDL185W, strain tfp1, stronger effect = lower value 0.994 | locus YDL192W, strain arf1, stronger effect = lower value 1 | locus YDR001C, strain nth1, stronger effect = lower value 1 | locus YDR069C, strain doa4, stronger effect = lower value 1.01 | locus YDR101C, strain arx1, stronger effect = lower value 1.01 | locus YDR137W, strain rgp1, stronger effect = lower value 1.01 | locus YDR150W, strain NUM1, stronger effect = lower value 1.02 | locus YDR159W, strain sac3, stronger effect = lower value 1.01 | locus YDR162C, strain NBP2, stronger effect = lower value 1.01 | locus YDR195W, strain ref2 0.992 | locus YDR297W, strain sur2, stronger effect = lower value 1.01 | locus YDR318W, strain mcm21, stronger effect = lower value 1 | locus YDR334W, strain swr1, stronger effect = lower value 1.01 | locus YDR335W, strain msn5, stronger effect = lower value 0.992 | locus YDR388W, stronger effect = lower value 1 | locus YDR392W, strain spt3, stronger effect = lower value 0.989 | locus YDR502C, strain sam2, stronger effect = lower value 1 | locus YEL003W, strain gim4, stronger effect = lower value 1.01 | locus YEL037C, strain rad23, stronger effect = lower value 1 | locus YEL061C, strain CIN8 (second series), stronger effect = lower value 0.989 | locus YEL061C, strain CIN8, stronger effect = lower value 1.02 | locus YER015W, strain faa2, stronger effect = lower value 1.01 | locus YER016W, strain bim1, stronger effect = lower value 0.983 | locus YER110C, stronger effect = lower value 0.993 | locus YER111C, strain swi4, stronger effect = lower value 1.02 | locus YER155C, strain BEM2 (second series), stronger effect = lower value 1.01 | locus YER155C, strain BEM2, stronger effect = lower value 1.01 | locus YER167W, strain BCK2, stronger effect = lower value 1.02 | locus YFR010W, strain ubp6, stronger effect = lower value 1.01 | locus YGL078C, strain dbp3, stronger effect = lower value 1.01 | locus YGL086W, strain mad1, stronger effect = lower value 1 | locus YGL167C, strain pmr1, stronger effect = lower value 1.01 | locus YGL173C, strain kem1, stronger effect = lower value 1.02 | locus YGL227W, strain vid30, stronger effect = lower value 1.01 | locus YGL240W, strain doc1, stronger effect = lower value 1.01 | locus YGL248W, strain PDE1, stronger effect = lower value 1.01 | locus YGL253W, strain hxk2, stronger effect = lower value 1 | locus YGR078C, strain PAC10, stronger effect = lower value 1.04 | locus YGR135W, strain pre9, stronger effect = lower value 1 | locus YGR229C, strain SMI1, stronger effect = lower value 1.02 | locus YGR252W, strain gcn5, stronger effect = lower value 0.969 | locus YHR013C, strain ard1, stronger effect = lower value 0.988 | locus YHR027C, strain rpn1, stronger effect = lower value 1.01 | locus YHR030C, strain SLT2, stronger effect = lower value 1.02 and 1.01 | locus YHR079C, strain IRE1 (second series), stronger effect = lower value 1.01 | locus YHR079C, strain IRE1, stronger effect = lower value 1 | locus YHR094C, strain hxt1, stronger effect = lower value 1.01 | locus YHR129C, strain ARP1, stronger effect = lower value 1.01 | locus YHR142W, strain chs7, stronger effect = lower value 0.984 | locus YHR200W, strain rpn10, stronger effect = lower value 1 | locus YIL066C, strain RNR3, stronger effect = lower value 1.02 | locus YIL073C, strain SPO22, stronger effect = lower value 1.03 | locus YIL125W, strain kgd1, stronger effect = lower value 1 | locus YIR030C, strain dcg1, stronger effect = lower value 1.01 | locus YJL092W, strain hpr5, stronger effect = lower value 1 | locus YJL095W, strain BCK1 (second series), stronger effect = lower value 1.01 | locus YJL095W, strain BCK1, stronger effect = lower value 1.02 and 1.01 | locus YJL115W, strain asf1, stronger effect = lower value 1.02 | locus YJL129C, strain trk1, stronger effect = lower value 0.997 | locus YJL134W, strain LCB3, stronger effect = lower value 1.01 | locus YJL154C, strain vps35, stronger effect = lower value 0.994 | locus YJL164C, strain tpk1, stronger effect = lower value 0.996 | locus YJL166W, strain qcr8, stronger effect = lower value 1.01 | locus YJL168C, strain set2, stronger effect = lower value 1 | locus YJL187C, strain SWE1 (second series), stronger effect = lower value 1.02 | locus YJR043C, strain POL32, stronger effect = lower value 1 | locus YJR066W, strain TOR1, stronger effect = lower value 0.962 | locus YJR075W, strain HOC1, stronger effect = lower value 1.01
